Measured values from ChEMBL document CHEMBL3988442, “University of Dundee, Small-Polar-MMV Screening Library” (2021).
Screen size: about 48,000 compounds; about 13,000 (27%) showed an effect of 50% or more. This is one part of the list.

test system: Wolbachia pipientis; test: Anti-Wolbachia Cell-Based Screen; format: functional; parameters: scale not given: in the data most compounds retested in dose-response had high values; conditions: 5 µM

Row | SMILES | Percent Effect [%]
1 | CC(=O)N1CCC(CN2CCN(Cc3nccn3C)C(C)C2)CC1 (stereo not given) | -3.409
2 | CCN(CC)CC1CN(Cc2ccco2)Cc2nccn2C1 (stereo not given) | 84.77
3 | CC(C)c1noc(CCNC(=O)NCC2COc3ccccc3O2)n1 (stereo not given) | 100.4
4 | CCCS(=O)(=O)N1CCN(c2cc(-n3cnc(C)c3C)ncn2)CC1 | -4.672
5 | CN1CCC(N(Cc2ccccc2)C(=O)c2ccn3cncc3c2)CC1 | -5.801
6 | Nc1ncc(-c2ccc(Cl)cc2)c(C2CCCNC2)n1 (stereo not given) | 110.4
7 | CN(C)S(=O)(=O)N1CCN(c2ccnc(N3CCCCC3)n2)CC1 | 2.063
8 | Cc1nnc(SCC(=O)N2CCC3(CC2)c2ccccc2CC3O)o1 (stereo not given) | -11.87
9 | Clc1ccc2[nH]c3c(c2c1)CCCC3c1nn[nH]n1 (stereo not given) | 91.29
10 | COc1ncccc1CN1C[C@H](C(=O)N2CCCO2)[C@@H]2CCO[C@@H]2C1 | 0.1445
11 | Cc1cc(C)n(CC2CCCCN2CC(=O)Nc2ccncc2)n1 (stereo not given) | 9.261
12 | Cc1ccc(CN2CCOC3(COCCN(S(C)(=O)=O)C3)C2)s1.O=C(O)C(F)(F)F (stereo not given) | -6.803
13 | COc1nccc(N2CCN(Cc3ccc(C)cc3)C(=O)C2)c1C#N | 5.242
14 | CN(CC1CCOC1)c1ccc(Br)cn1 (stereo not given) | 73.32
15 | CN(C)[C@@H]1CN(Cc2ccccc2O)C[C@H]1c1cn(C)c2ccccc12.Cl | 136.4
16 | Cn1cccc1C(=O)COc1ccc(S(N)(=O)=O)cc1 | 87.78
17 | COCCC(=O)N1CC2(CCN(c3ccccc3)C2)C1 | -36.12
18 | CC1CCN(CC(O)Cn2cnc3ccsc3c2=O)CC1 (stereo not given) | -6.513
19 | O=C(O)c1ccc(CCNC(=O)C2(O)Cc3ccccc3C2)cc1 | 0.991
20 | Cc1cnn(C2CCCN(C(=O)CCCOc3ccccc3F)C2)c1 (stereo not given) | 143.9
21 | COCCCC(=O)NC1(c2cccc(Br)c2)CC1 | -6.052
22 | CCCC(=O)NCC1CCCN(Cc2cc(C)c(C)o2)C1 (stereo not given) | -7.568
23 | COc1ncccc1NC(=O)c1cccc(C)n1 | -5.429
24 | COc1ccc(CCC(=O)N2CCCC(n3cncn3)C2)cc1 (stereo not given) | 106.9

Row | SMILES | Percent Effect [%]
25 | CCCc1cc(C(=O)N(CC)Cc2ccncc2)[nH]n1 | -8.767
26 | CN(CC(=O)NCCC#N)C(c1ccccc1)c1ccccc1 | -3.756
27 | O=C(NCCNc1ncccn1)c1ccc(OCc2ccccc2)nc1 | -6.041
28 | N[C@H]1CN(S(=O)(=O)N2CCCCCC2)C[C@@H]1c1ccccc1 | 3.796
29 | CCc1nc(C)c(CN2CCOC(Cc3ccccc3Cl)C2)[nH]1 (stereo not given) | 16.37
30 | CS(=O)(=O)NCC1CCCCN1C(=O)c1ccc(Br)s1 (stereo not given) | -1.817
31 | O=C(CSc1ncccn1)N1C[C@H]2CC[C@@H]1CN(Cc1ccncc1)C2 | -5.142
32 | CCN(CC)CCC(=O)NCc1cc2n(n1)CCN(C(=O)N(C)C)C2 | -4.405
33 | NC(=O)c1cccc(NC(=O)CSc2ccc3c(c2)CCC3)c1 | 10.83
34 | O=C(COc1ccccc1N1CCCC1)N1CCN[C@H]2CS(=O)(=O)C[C@H]21 | -3.795
35 | O=S(=O)(NC1CCC2(CC1)OCCO2)c1ccccc1Br | -6.742
36 | CC(C)n1cc(CN2CCCN(C(=O)C3CCCN3C)CC2)cn1 (stereo not given) | 115.6
37 | CCCc1cc(CNC2CCN(c3cc(C)nc(N)n3)CC2)on1 | 82.71
38 | O=C(C1CCCO1)N1CCC(Cn2cc(C3CCCC3)nn2)CC1 (stereo not given) | -6.289
39 | O=C(c1ncoc1-c1ccco1)N1CCCN(c2ncccn2)CC1 | -13.17
40 | O=C(CCC(=O)N1CCC(Oc2ncccc2Br)CC1)c1ccccc1 | -8.42
41 | O=C(NS(=O)(=O)Cc1ccc(F)cc1)C1CCOc2ccccc21 (stereo not given) | -4.826
42 | CCc1n[nH]c(C2CN(C(=O)c3ccsc3)CCO2)n1 (stereo not given) | -7.314
43 | CC(C)(C)CC(=O)NCC(=O)NS(=O)(=O)c1cccnc1 | -1.885
44 | Cc1csc(CN2CCn3c(COc4cccnc4)cnc3C2C)n1.O=C(O)C(F)(F)F.O=C(O)C(F)(F)F (stereo not given) | 106.1
45 | Fc1cccc(CN2CCC3(CCCN3c3ncccn3)CC2)c1.O=C(O)C(F)(F)F | 103.6
46 | CC[C@@H](C)[C@@H](N)C(=O)Nc1cccc(-c2cnc(N)nc2)c1 | 118.7
47 | Cc1nc(C2(NCc3ccc(C#N)cc3F)CCCC2)no1 | 14.6
48 | CN1CCN(C2CCN(Cc3nnc(C(C)(C)C)o3)CC2)C1=O | 116.2

Row | SMILES | Percent Effect [%]
49 | N#Cc1cccc(N2CCCC3(CN(C(=O)c4ccc[nH]4)CCO3)C2)c1 (stereo not given) | -1.292
50 | CN(Cc1nc(Cc2cccc(C(F)(F)F)c2)no1)C1CCCCC1 | 113.9
51 | O=C(NCc1nnc2n1CCC2)NCC1(c2cccc(F)c2)CC1 | 112.3
52 | COCc1cccc(NC(=O)NCc2ncc(C)c(OC)c2C)c1 | -10.08
53 | COCC(=O)N(CCC(=O)OC)CC1CCCO1 (stereo not given) | -0.04842
54 | CN1C(=O)CCC12CCCN(C(=O)c1ccncc1F)C2.O=C(O)C(F)(F)F (stereo not given) | 113.9
55 | O=C(CN1CCSCC1c1ccccc1)N1CCOCC1 (stereo not given) | -10.11
56 | CC(C)Nc1nc(N2CCCC2)nc2c1CN(C(C)C)CC2 | 4.85
57 | CN1C(=O)C2(CCN(S(=O)(=O)C3CC3)CC2)c2ccccc21 | -8.422
58 | COCCn1ccnc1C1CCN(Cc2ccccc2C#N)CC1 | -0.03291
59 | CN(C)C(CNC(=O)c1nc(N2CCOCC2)ncc1Cl)c1cccs1 (stereo not given) | 4.739
60 | CC(C)N(C(=O)c1csc(-c2ccoc2)n1)C1CCOCC1 | -5.774
61 | Cc1cc(C(=O)N2CCN(c3nc4c(C(C)C)cccc4s3)CC2)on1 | 114.6
62 | Cc1cnn(CC2CCCN2C(=O)c2cccc(F)c2F)c1 (stereo not given) | 121.1
63 | COc1cc(CNC(C)c2nnc3n2CCC3)cc(OC)c1 (stereo not given) | 10.34
64 | Cc1cc(CN2CC[C@H]3C(=O)N(c4cccnc4)CCO[C@H]3C2)no1 | -10.41
65 | CN(Cc1csc(-c2cccs2)n1)CC(O)CO (stereo not given) | 2.949
66 | Cc1noc(C)c1CNc1cc(N2CCCC2CO)ncn1 (stereo not given) | -3.514
67 | CCc1ccc(C(=O)NCc2cccc(S(=O)(=O)NC)c2)o1 | 104.9
68 | CCCN1CC2(CCN(c3cc(C4CC4)ncn3)CC2)CC1C(=O)O (stereo not given) | -4.033
69 | CN1CCN(c2ncccn2)CC(C(=O)N(C)C)C1 (stereo not given) | 92.05
70 | CCN(C(=O)CN1CCCC1c1ccc(OC)cc1)c1ccccc1C (stereo not given) | 3.108
71 | CCOc1ccc(CCCC(=O)N2CCC(c3nnn[nH]3)CC2)cc1C | 92.44
72 | CCc1nc2n(n1)CC(Nc1cc(C)nc3ncnn13)CC2 (stereo not given) | -9.549

Row | SMILES | Percent Effect [%]
73 | Cc1nc2ccccc2nc1CN1CCCC1Cn1cncn1 (stereo not given) | -6.198
74 | CCC(=O)N1CCN(S(=O)(=O)c2cccc(F)c2)[C@H]2CS(=O)(=O)C[C@H]21 | 7.69
75 | CC(=O)c1ccc(NC(=O)N[C@H](C(=O)O)C(C)C)cc1 | 99.56
76 | O=c1[nH]c(N2CCN(C3CC3)CC2)nc2c1cnn2-c1ccccc1 | 4.194
77 | CCN(CC)C1COc2ccc(Br)cc2C1=O (stereo not given) | 104.3
78 | CC(=O)c1c(F)cccc1NC1CCN(C(=O)C2CCCCC2)CC1 | 1.543
79 | CC(C(=O)N1CCN(C(=O)c2ccc(F)cc2)CC1)n1ccnc1 (stereo not given) | -9.233
80 | COCCN1CCC(CNc2cnc3ccccc3n2)CC1 | -17.24
81 | COc1ccc(-c2nnc(CNCCn3cc(C)cn3)o2)cc1 | 93.96
82 | Cc1cc(=O)[nH]c(=O)n1COCCOCc1ccccc1 | 87.63
83 | CC(C)NC(=O)N1CCC2(C1)CN(c1ccsc1)C(=O)CN2C.O=C(O)C(F)(F)F (stereo not given) | -13.82
84 | CCC1CN(Cc2nnc(C3CC3)o2)CCC(=O)N1Cc1ccccc1 (stereo not given) | 1.6
85 | CN(Cc1ccccc1Cl)C(=O)c1cc(CN2CCC(O)CC2)on1 | -7.03
86 | CN(Cc1nnc2n1CCC2)C(=O)c1ccc(=O)n(C)n1 | -6.286
87 | CN(C)C(=O)[C@H]1C[C@@H]2CN(c3ncccn3)C[C@H]1O2 | 10.85
88 | CN(Cc1ccc(OCC(=O)N2CCOCC2)cc1)S(C)(=O)=O | -1.865
89 | O=C(NC1CCN(c2ccccc2OC(F)F)C1)c1cccnc1 (stereo not given) | -18.54
90 | Cc1ccc(CNC2(Cc3cc(CC(C)C)on3)COC2)o1 | 0.7021
91 | CN1CCCN(C(=O)c2ccc3c(c2)nc(N2CCOCC2)n3C)CC1 | 16.47
92 | CC(C)(C)c1cc2ncn(CCCN3CCCCC3CO)c(=O)c2s1 (stereo not given) | 91.32
93 | Cc1ccc(NC2CCN(C(=O)CCCc3ccccn3)CC2)nn1 | 17.2
94 | CCc1cc(N2C[C@H](C3CC3)[C@@H](N)C2)nc(N2CCOCC2)n1 | -5.197
95 | CCOc1ccc2[nH]c(=O)c(CN(C)CCc3cn[nH]c3)cc2c1 | -1.744
